40 targets from the supplement of paper PMC12819154, “High-throughput peptide-centric local stability assay extends protein–ligand identification to membrane proteins, tissues and bacteria” (Nature Structural & Molecular Biology, 2025) can be followed below.
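Further: lysate desalted by size exclusion to strip endogenous ATP, peptide intensities built from DIA-NN precursor signals, and peptides missing any value discarded before comparison.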

Compound in this experiment: Nc1ncnc2c1ncn2[C@@H]1O[C@H](COP(=O)(O)OP(=O)(O)OP(=O)(O)O)[C@@H](O)[C@H]1O [adenosine 5'-triphosphate]
As to the kind of experiment: log2 fold change of tryptic peptide abundance, ligand vs vehicle (limited proteolysis) (log2 ratio); higher = more trypsin-susceptible (destabilized). The settings on record: ligand concentration: 5 mM; sample: E. coli desalted lysate; replicate design: treated before aliquoting. The protocol: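 HT-PELSA: desalted E. coli K-12 BW25113 lysate (with 12 mM MgCl2) incubated with 5 mM ATP (pH 7) or water for 30 min at 25 C, then a 4 min trypsin pulse at 22 C. Peptides were quantified by DIA-MS (4 replicates). Value is the peptide log2 fold change (treated/control); negative = stabilized. Scale: negative = ligand-stabilized region.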
As for “UniProt P0AD57 (peptide sequence: QRAEEEADKAIAALQVLPDTPWR, peptide start residue: 286)”, the log2 fold change came out at 0.56.

As to “UniProt P42593 (peptide sequence: MIEVTGVTLK, peptide start residue: 435)”, the log2 fold change was -1.15.

“UniProt P07001 (peptide sequence: FFTGQITAAGK, peptide start residue: 152)”: the log2 fold change was -0.651.

With “UniProt P77171 (peptide sequence: GRQGAQLTLPGEQFLTHAVR, peptide start residue: 61)”, the log2 fold change was 0.909.

For “UniProt P00914 (peptide sequence: LSASLATGGLSPR, peptide start residue: 238)”, the log2 fold change is -0.871.

“UniProt P64636 (peptide sequence: EDTIPFLEALK, peptide start residue: 96)”: the log2 fold change stood at 0.412.

Take “UniProt P0A6B4 (peptide sequence: QLAIFNTFCEGKPGQR, peptide start residue: 174)”: the log2 fold change was 0.707.

For “UniProt P52108 (peptide sequence: KKLLDNAAEPYR, peptide start residue: 211)”, the log2 fold change is 0.266.

Turning to “UniProt P37691 (peptide sequence: MTSNLFGMQK, peptide start residue: 128)”, the log2 fold change was determined as 0.503.

As for “UniProt P39274 (peptide sequence: FYINDKQGK, peptide start residue: 10)”, the log2 fold change worked out at 0.423.

Regarding “UniProt P77148 (peptide sequence: ILLGEYFR, peptide start residue: 100)”, the log2 fold change is -0.452.

As for “UniProt P24173 (peptide sequence: IKLPWGAPHEEER, peptide start residue: 213)”, the log2 fold change was -0.445.

Take “UniProt P45522 (peptide sequence: TLVTLGMHPHQAQR, peptide start residue: 530)”: the log2 fold change came out at 0.604.

Regarding “UniProt P39830 (peptide sequence: GANQVVMGER, peptide start residue: 528)”, the log2 fold change turned out to be 1.21.

As to “UniProt P52612 (peptide sequence: DRGQHVLLIMDSLTR, peptide start residue: 262)”, the log2 fold change is -1.35.

On to “UniProt P75824 (peptide sequence: AGVCGCCK, peptide start residue: 275)”, for which the log2 fold change came out at 0.616.

“UniProt P03018 (peptide sequence: AHHMDANLPQDFQILDSEDQLR, peptide start residue: 100)”: the log2 fold change is -2.2.

“UniProt P39160 (peptide sequence: TWQIAMDGSQKLPQR, peptide start residue: 366)”: the log2 fold change was -0.725.

As for “UniProt P25666 (peptide sequence: MHLFTIKK, peptide start residue: 171)”, the log2 fold change was -0.804.

Turning to “UniProt P27550 (peptide sequence: IAEAAVVGIPHNIK, peptide start residue: 542)”, the log2 fold change is -2.61.

In the case of “UniProt P56258 (peptide sequence: VGCVFATR, peptide start residue: 136)”, the log2 fold change is -0.934.

Regarding “UniProt P38097 (peptide sequence: VTVYEPQQAAAHSER, peptide start residue: 840)”, the log2 fold change was -1.32.

On to “UniProt P76594 (peptide sequence: SEVQGVMLYLR, peptide start residue: 533)”, for which the log2 fold change was -2.33.

Turning to “UniProt P32173 (peptide sequence: DAPVVWVHDGERDHPTIALVNR, peptide start residue: 119)”, the log2 fold change was -0.372.

Take “UniProt P37751 (peptide sequence: SQLTDDDSQFK, peptide start residue: 183)”: the log2 fold change was -0.401.

As for “UniProt P17888 (peptide sequence: TNYAVSGER, peptide start residue: 188)”, the log2 fold change is -1.98.

“UniProt P37760 (peptide sequence: ALQEYCAK, peptide start residue: 138)”: the log2 fold change was -1.03.

On to “UniProt P24255 (peptide sequence: KHNGHWTVELNSDSIPR, peptide start residue: 280)”, for which the log2 fold change is 0.899.

As for “UniProt P0A9L8 (peptide sequence: FAAQAVMGSAK, peptide start residue: 203)”, the log2 fold change was -0.702.

With “UniProt P15047 (peptide sequence: IGMSAYGASK, peptide start residue: 139)”, the log2 fold change was -1.47.

Turning to “UniProt P08390 (peptide sequence: AVDALAGQSAK, peptide start residue: 168)”, the log2 fold change is 0.237.

In the case of “UniProt P24202 (peptide sequence: LKSRPDAVDLDPK, peptide start residue: 114)”, the log2 fold change amounted to 0.712.

Turning to “UniProt P45799 (peptide sequence: SLQKPTILNVETVAR, peptide start residue: 4)”, the log2 fold change is -1.1.

Turning to “UniProt P76035 (peptide sequence: TIATFQAYLGHPVR, peptide start residue: 176)”, the log2 fold change was 0.609.

In the case of “UniProt P76097 (peptide sequence: FGEIEQR, peptide start residue: 288)”, the log2 fold change came out at 0.885.

As for “UniProt P46889 (peptide sequence: FRDNPSPLTVVLGK, peptide start residue: 957)”, the log2 fold change is -1.51.

With “UniProt P76330 (peptide sequence: FGHQAGDR, peptide start residue: 447)”, the log2 fold change was -3.47.

On to “UniProt P77215 (peptide sequence: AWFTGGATAEK, peptide start residue: 11)”, for which the log2 fold change is -0.425.

For “UniProt P0ACP7 (peptide sequence: TRFVAEETR, peptide start residue: 25)”, the log2 fold change worked out at 1.38.

Turning to “UniProt P76545 (peptide sequence: YLDFAEDREHAESVATK, peptide start residue: 7)”, the log2 fold change is -2.38.
